These results are taken from PubChem BioAssay.

Active and inactive are the calls of the source. Unless noted, no rule for the calls is given here.

The subject of experiment [1] is Wnt5a (protein binding on small-molecule microarray). The experiment is described as follows: small molecules binding Wnt5a protein – biophysical, small-molecule microarray, 635/667 nm fluorescence, primary screen (AID 1142).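 Also: fluorescence read at 667 nm with signal to noise per printed feature.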 Conditions: 635 nm fluorescence, higher = more signal.
Experiment [2] can be described thus: ATP-based viability of Huh7 replicon cells – cell-based, CellTiter-Glo luminescence, basal, 48 h, cytotoxicity control for HCV replication inhibitor project, primary screen (AID 1143).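 Also: Huh7 hepatoma cells carrying a hepatitis C replication reporter with no stimulus; test concentration not given here.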 The conditions noted are these: higher = more signal, called active from +8 up or from −8 down. In general terms: In antiviral work, replicon cells carry a viral genome segment that copies itself.

Experiment [3] can be described thus: Pseudomonas biofilm growth suppression – PAO1 strain, BacTiter-Glo luminescence, LB-PBS, primary screen (AID 1144). The conditions noted are these: P. aeruginosa PAO1 biofilm, 12 h, higher = more signal.
Experiment [4] can be described thus: basal CRE-LacZ reporter activity in PC12 – cell-based, unstimulated, primary screen (AID 1145). Conditions: no forskolin, luminescence, 4.5 h, higher = more signal, called active from +8 up or from −8 down.
Experiment [5] can be described thus: forskolin-driven CRE-LacZ activity in PC12 – cell-based, CRE-LacZ reporter, forskolin-stimulated, primary screen (AID 1146).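 Also: PC12 cells with 6xCRE LacZ reporter stimulated by forskolin 10 µM; beta-galactosidase reporter signal reflecting CREB driven transcription.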 The conditions noted are these: luminescence, 4.5 h, higher = more signal, called active from +8 up or from −8 down.
Experiment [6] addresses Streptavidin (Streptomyces avidinii) (UniProt P22629). Kind of experiment: compounds binding control protein streptavidin – biophysical, small-molecule microarray, 635/667 nm fluorescence, artefact control for SMM compound annotation, primary screen (AID 1147).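 Also: signal reflects streptavidin binding to arrayed compounds as a control protein.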 Conditions: higher = more signal.
A short description of experiment [7]: probe aInhba binding on compound microarray – biochemical, small-molecule microarray, 635/667 nm fluorescence, primary screen (AID 1148).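 Also: score merges 667nm spot fluorescence with signal-to-noise for antibody binding to printed compounds.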 The conditions noted are these: higher = more signal.
Experiment [8] has as its target Torsin-1A (Homo sapiens) (UniProt O14656). The experiment is described as follows: TOR1A wild-type binding on microarray – cell lysate, small-molecule microarray, lysate, 635/667 nm, primary screen (AID 1149). Conditions: COS7 hTOR1A-WT lysate, 635 nm fluorescence, higher = more signal.
Experiment [9] has the same target. Kind of experiment: torsin A mutant lysate binding on microarrays – cell lysate, small-molecule microarray, COS7 lysate, 635/667 nm fluorescence, primary screen (AID 1150).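 Also: score pools 667 nm emission and signal to noise measuring lysate protein binding.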 Conditions: COS7 hTOR1A mutant lysate, 635 nm fluorescence, higher = more signal.
Experiment [10] concerns Sonic hedgehog protein (Shh). Kind of experiment: Sonic hedgehog microarray binding compounds – biochemical, small-molecule microarray, 635/667 nm fluorescence, primary screen (AID 1151).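 Also: Shh protein binding to compounds spotted on small-molecule microarray slides; score combines spot fluorescence intensity with signal-to-noise across triplicate slides.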 The conditions noted are these: 635 nm fluorescence, higher = more signal.
The nature of experiment [11]: optical density shifts of acrAB sulA E. coli – strain DRC41, OD650, 48 h, E. coli filamentation inducer project, primary screen (AID 1152).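 Also: E. coli MC1000 strain DRC41 lacking acrAB efflux pump and sulA.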 The conditions noted are these: higher = more signal, called active from +8 up or from −8 down.
Experiment [12] can be described thus: probe aLefty1 binding on compound microarray – biochemical, small-molecule microarray, 635/667 nm fluorescence, primary screen (AID 1153).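 Also: score merges spot fluorescence with signal-to-noise ratio from the scanned slide images.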 The conditions noted are these: higher = more signal.
Experiment [13] is described as follows: plasmodial surface anion channel blockers, osmotic lysis – cell-based, P. falciparum Indochina, OD700, 1 h, primary screen (AID 1154). Conditions: P. falciparum Indochina infected RBC osmotic lysis, higher = more signal, called active from +8 up or from −8 down.
Experiment [14] is described as follows: plasmodial surface anion channel blockers, osmotic lysis – cell-based, P. falciparum Indochina, OD700, 2 h, primary screen (AID 1155).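 Also: lysis reports solute entry through the parasite surface anion channel PSAC.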 Conditions: P. falciparum Indochina infected erythrocytes, higher = more signal, called active from +8 up or from −8 down.
A short description of experiment [15]: changes in parasitized red cell lysis, either direction – P. falciparum Indochina, OD700, 3 h, PSAC antagonist project, primary screen (AID 1156). Conditions: P. falciparum-infected erythrocytes, osmotic lysis, higher = more signal, called active from +8 up or from −8 down.
Experiment [16] can be described thus: plasmodial surface anion channel blockers, osmotic lysis – cell-based, P. falciparum Indochina, OD700, 18 h, primary screen (AID 1157). The conditions noted are these: P. falciparum Indochina infected erythrocytes, osmotic lysis OD700, 18 h; higher = more signal, called active from +8 up or from −8 down.
A short description of experiment [17]: S6 kinase pathway phospho-S6 level changes – cell-based, A549, cytoblot, luminescence, serum-stimulated, primary screen (AID 1158).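 Also: serum-stimulated A549 lung adenocarcinoma cells; signal is phosphorylated S6 detected by cytoblot immunostaining with HRP secondary.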 Conditions: 5 h, higher = more signal.
In experiment [18] the target is NADPH oxidase 2 (Homo sapiens) (UniProt P04839). Kind of experiment: compounds shifting NOX2 Amplex Red fluorescence – cell-based, HEK293-NOX2, PMA-stimulated, NOX inhibitor project, primary screen (AID 1159). Also: test concentration not given here. Conditions: 45 min, higher = more signal, called active from +8 up or from −8 down.
For experiment [19], the target named is NADPH oxidase 4 (Homo sapiens) (UniProt Q9NPH5). The experiment is described as follows: compounds shifting NOX4 Amplex Red fluorescence – cell-based, HEK293-NOX4, tetracycline-induced, NOX inhibitor project, primary screen (AID 1160). The conditions noted are these: HEK293-NOX4, Amplex Red H2O2 fluorescence, 45 min; higher = more signal, called active from +8 up or from −8 down.

The target in experiment [20] is NADPH oxidase 5 (Homo sapiens) (UniProt Q96PH1). Kind of experiment: compounds shifting NOX5 Amplex Red fluorescence – cell-based, HEK293-NOX5, NOX inhibitor project, primary screen (AID 1161). Conditions: HEK293-NOX5, ionomycin, 45 min, higher = more signal.
Sequence of NADPH oxidase 5 (Homo sapiens) (Q96PH1 whole entry, looked up): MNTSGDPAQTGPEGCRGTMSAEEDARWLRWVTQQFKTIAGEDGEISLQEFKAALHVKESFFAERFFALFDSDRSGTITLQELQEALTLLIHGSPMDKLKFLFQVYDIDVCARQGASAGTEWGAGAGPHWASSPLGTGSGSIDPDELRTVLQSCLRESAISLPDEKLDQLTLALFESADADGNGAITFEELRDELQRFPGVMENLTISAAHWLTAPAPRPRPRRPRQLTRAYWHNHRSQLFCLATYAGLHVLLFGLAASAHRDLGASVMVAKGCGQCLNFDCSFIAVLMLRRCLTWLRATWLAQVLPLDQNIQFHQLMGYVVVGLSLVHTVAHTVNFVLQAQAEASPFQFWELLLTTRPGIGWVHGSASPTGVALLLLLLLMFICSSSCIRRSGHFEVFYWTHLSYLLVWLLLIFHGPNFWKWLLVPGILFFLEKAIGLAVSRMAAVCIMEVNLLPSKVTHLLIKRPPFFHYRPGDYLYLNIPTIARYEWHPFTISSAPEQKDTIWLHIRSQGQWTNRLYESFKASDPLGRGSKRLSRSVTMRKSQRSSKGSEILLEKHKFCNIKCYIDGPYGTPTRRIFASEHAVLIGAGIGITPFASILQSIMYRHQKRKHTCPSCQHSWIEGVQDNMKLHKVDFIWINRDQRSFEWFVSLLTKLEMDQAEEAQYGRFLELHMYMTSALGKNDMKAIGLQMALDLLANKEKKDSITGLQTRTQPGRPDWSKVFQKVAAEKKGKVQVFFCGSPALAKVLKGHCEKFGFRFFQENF

Sequence of Torsin-1A (Homo sapiens) (O14656 whole entry, looked up): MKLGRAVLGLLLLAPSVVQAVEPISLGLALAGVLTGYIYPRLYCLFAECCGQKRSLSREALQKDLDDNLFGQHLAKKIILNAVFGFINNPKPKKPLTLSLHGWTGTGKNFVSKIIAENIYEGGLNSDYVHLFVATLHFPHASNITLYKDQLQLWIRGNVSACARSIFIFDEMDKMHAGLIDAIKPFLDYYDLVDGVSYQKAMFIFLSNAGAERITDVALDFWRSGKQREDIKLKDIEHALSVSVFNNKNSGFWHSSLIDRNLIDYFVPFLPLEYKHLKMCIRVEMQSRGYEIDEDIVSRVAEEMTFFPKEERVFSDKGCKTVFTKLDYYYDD
Sequence of Streptavidin (Streptomyces avidinii) (P22629 whole entry, looked up): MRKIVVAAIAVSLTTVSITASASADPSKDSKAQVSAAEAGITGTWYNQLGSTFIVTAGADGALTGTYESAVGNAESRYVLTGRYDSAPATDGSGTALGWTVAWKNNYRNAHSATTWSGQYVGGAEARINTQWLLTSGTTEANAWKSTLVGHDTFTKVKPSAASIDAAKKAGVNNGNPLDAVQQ
Sequence of NADPH oxidase 2 (Homo sapiens) (P04839 whole entry, looked up): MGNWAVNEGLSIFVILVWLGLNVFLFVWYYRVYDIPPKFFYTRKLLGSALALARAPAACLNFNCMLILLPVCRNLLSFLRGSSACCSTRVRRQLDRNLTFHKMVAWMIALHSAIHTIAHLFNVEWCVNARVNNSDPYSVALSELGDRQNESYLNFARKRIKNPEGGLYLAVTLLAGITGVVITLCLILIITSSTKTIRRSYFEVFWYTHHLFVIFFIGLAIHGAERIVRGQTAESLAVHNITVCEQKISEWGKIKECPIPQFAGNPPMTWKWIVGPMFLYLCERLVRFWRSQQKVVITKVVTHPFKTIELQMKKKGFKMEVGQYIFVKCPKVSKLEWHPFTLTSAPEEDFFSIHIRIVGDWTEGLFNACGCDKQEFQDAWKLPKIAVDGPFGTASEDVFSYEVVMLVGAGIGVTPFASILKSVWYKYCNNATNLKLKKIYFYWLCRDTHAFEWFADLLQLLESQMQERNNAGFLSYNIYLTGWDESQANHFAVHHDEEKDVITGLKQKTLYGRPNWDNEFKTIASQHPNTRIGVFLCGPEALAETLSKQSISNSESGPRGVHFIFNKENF
Sequence of NADPH oxidase 4 (Homo sapiens) (Q9NPH5 whole entry, looked up): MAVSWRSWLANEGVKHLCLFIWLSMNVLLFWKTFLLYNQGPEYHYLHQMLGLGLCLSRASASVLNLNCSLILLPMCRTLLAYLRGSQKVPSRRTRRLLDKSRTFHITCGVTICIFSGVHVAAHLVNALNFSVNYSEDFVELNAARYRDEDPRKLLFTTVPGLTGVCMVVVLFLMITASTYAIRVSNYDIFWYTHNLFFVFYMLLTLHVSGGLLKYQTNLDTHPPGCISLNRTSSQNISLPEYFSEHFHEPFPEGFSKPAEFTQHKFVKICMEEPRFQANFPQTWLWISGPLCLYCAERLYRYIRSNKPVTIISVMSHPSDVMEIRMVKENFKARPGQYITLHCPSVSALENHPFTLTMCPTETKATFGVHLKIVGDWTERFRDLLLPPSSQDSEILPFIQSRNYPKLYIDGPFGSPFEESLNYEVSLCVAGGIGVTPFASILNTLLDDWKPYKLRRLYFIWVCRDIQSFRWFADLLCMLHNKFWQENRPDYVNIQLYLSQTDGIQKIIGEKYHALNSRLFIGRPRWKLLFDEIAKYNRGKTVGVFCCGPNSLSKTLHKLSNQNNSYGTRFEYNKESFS

Turning to `C/C=C/CN(C(=O)C#Cc1ccccc1)[C@H](CO[Si](C)(C)C(C)(C)C)c1ccccc1`, the composite z-score in experiment [1] was -0.515; in experiment [6] it was -1.06; in experiment [7], -0.353; in the experiment with Torsin-1A (Homo sapiens) [8] it was -0.724; in the experiment with Torsin-1A (Homo sapiens) [9], -0.841; in experiment [10], 0.248. The same compound yielded a composite z-score in [12] of -0.324. For the same compound, the z-score was -4.31 (inactive) in experiment [2]; 1.09 (inactive) in experiment [3]; 1.94 (inactive) in [4]; -0.757 (inactive) in experiment [5]; 2.64 (inactive) in [11]; 0.567 (inactive) in [13]. For the same compound, the z-score in experiment [14] is -0.912 (inactive); in [15], -0.509 (inactive); in [16], -1.83 (inactive); in experiment [17], 1.52; in [18] it was 0.405 (inactive); in experiment [19], 0.123 (inactive). The z-score in experiment [20] was -0.373.
Turning to `COC(=O)[C@H](Cc1ccc(O)cc1)N1CC2=CCCC=C[C@@H]2[C@H]1[C@H](O)Cc1ccccc1`, the composite z-score in [1] is 0.0799; in experiment [6] it was -0.53; in experiment [7], 0.0108; with Torsin-1A (Homo sapiens) [8], -0.246; with Torsin-1A (Homo sapiens) [9], -0.0258; in [10], 0.33. Further, the composite z-score in [12] is -0.149. Moreover, the z-score is -0.567 (inactive) in [2]; -1.21 (inactive) in experiment [3]; 2.13 (inactive) in [4]; 1.24 (inactive) in [5]; 1.42 (inactive) in experiment [11]; 3.23 (inactive) in experiment [13]. Also, the z-score is -1.53 (inactive) in experiment [14]; -0.241 (inactive) in experiment [15]; -2.05 (inactive) in experiment [16]; 0.814 in [17]; 0.63 (inactive) in experiment [18]; -3.8 (inactive) in experiment [19]. The z-score in experiment [20] is -2.8.
For `C=CCOC(=O)[C@H]1[C@@H]2C(=O)O[C@@H](c3ccccc3)[C@@H](c3ccccc3)N2[C@@H](c2ccc(OCCOC(=O)[C@@H]3C[C@@H]4C(=O)N[C@@H](CC(C)C)C(=O)N4[C@@H]3c3ccc(O)cc3)cc2)[C@]12C(=O)Nc1ccc(I)cc12`, the composite z-score in experiment [1] is 0.15; in [6] it was 0.149; in experiment [7], -0.0791; with Torsin-1A (Homo sapiens) [8] it was 0.637; in the experiment with Torsin-1A (Homo sapiens) [9] it was 1.22; in experiment [10], 1.91. In addition, in experiment [12], the composite z-score stood at 0.106. Also, the z-score was -0.901 (inactive) in experiment [2]; -1.3 (inactive) in experiment [3]; 0.281 (inactive) in experiment [4]; 0.318 (inactive) in experiment [5]; 0.833 (inactive) in experiment [11]; 2.77 (inactive) in experiment [13]. For the same compound, the z-score was 1.33 (inactive) in experiment [14]; 2.31 (inactive) in experiment [15]; -1.46 (inactive) in [16]; 1.09 in [17]; 0.894 (inactive) in experiment [18]; 0.499 (inactive) in experiment [19]. Moreover, the z-score in experiment [20] is 1.4.
Consider `CC(C)CNC(=O)[C@@H]1c2ccccc2C(=O)N(CC23CC4CC(CC(C4)C2)C3)[C@H]1c1ccc(CO)cc1`, for which the composite z-score in experiment [1] was 0.0626; in [6], 0.524; in [7], -0.212; in the experiment with Torsin-1A (Homo sapiens) [8] it was -0.218; with Torsin-1A (Homo sapiens) [9], 0.546; in experiment [10] it was 0.354. Further, in experiment [12], the composite z-score is -0.0559. For the same compound, the z-score was -3.74 (inactive) in experiment [2]; -1.44 (inactive) in experiment [3]; -0.206 (inactive) in [4]; -0.401 (inactive) in experiment [5]; 0.075 (inactive) in experiment [11]; 0.317 (inactive) in experiment [13]. Further, the z-score in experiment [14] is -0.93 (inactive); in experiment [15] it was -0.348 (inactive); in experiment [16] it was -1.22 (inactive); in [17], 0.84; in [18], -0.234 (inactive); in [19] it was -0.616 (inactive). In addition, in [20], the z-score was -1.78.
